Assay in all cases: NCI-60 one-dose screen, 48 h (100 = growth as untreated, 0 = no growth, -100 = all killed)
For one assay, the system named is SK-MEL-2 melanoma. The following applies: 10 µM unless noted.
The next assay relates to SN12C renal. The following applies: 10 µM unless noted.
The test system of a further assay is UO-31 renal. The following applies: 10 µM unless noted.
Another assay deals with TK-10 renal. The following applies: 10 µM unless noted.
A further assay concerns ACHN renal. The following applies: 10 µM unless noted.
The subject of another assay is CAKI-1 renal. Conditions: 10 µM unless noted.
The subject of another assay is A498 renal. Conditions: 10 µM unless noted.
In the next assay the test system is CCRF-CEM leukemia. The following applies: 10 µM unless noted.
The subject of another assay is MOLT-4 leukemia. The following applies: 10 µM unless noted.
The next assay has as its system SR leukemia. The following applies: 10 µM unless noted.
Another assay concerns RPMI-8226 leukemia. Conditions: 10 µM.
A further assay deals with OVCAR-8 ovarian. Conditions: 10 µM unless noted.
A further assay concerns OVCAR-5 ovarian. The following applies: 10 µM unless noted.
Another assay concerns OVCAR-4 ovarian. The following applies: 10 µM unless noted.
Another assay has as its system SK-OV-3 ovarian. Conditions: 10 µM.
The test system of another assay is IGROV1 ovarian. The following applies: 10 µM unless noted.
For another assay, the system named is OVCAR-3 ovarian. Conditions: 10 µM unless noted.
The test system of the next assay is HS 578T breast. Conditions: 10 µM unless noted.
In a further assay the test system is NCI/ADR-RES ovarian. The following applies: 10 µM unless noted.

About 83,000 compounds went through this panel and 20% of them were active in at least one assay; those are over-represented in the sample as a whole.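 Assay: single dose, 48 h. Readout: percent growth (0 = no net growth; negative = cell death). Active: <10.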 Values without a mark were called inactive. Activity calls are given as the source filed them.

With `Cc1nc2cc(Nc3nc(Nc4ccc(F)cc4)nc(-c4ccc(Cl)cc4)n3)ccc2n1Cc1ccccc1`, the growth is 83.6% in the assay with SK-MEL-2 melanoma; 77.1% in the assay on SN12C renal; 44.5% with UO-31 renal; 112% in the assay with TK-10 renal; 71.6% with ACHN renal; 90.4% with CAKI-1 renal. Moreover, the growth in the assay with A498 renal was 70.3%; in the assay with CCRF-CEM leukemia, 3.88% (active); with MOLT-4 leukemia, 0.841% (active); in the assay on SR leukemia, -19.4% (active); in the assay on RPMI-8226 leukemia it was 0.193% (active); with OVCAR-8 ovarian, 62.8%. Moreover, the growth in the assay with OVCAR-5 ovarian is 92.3%; in the assay with OVCAR-4 ovarian, 58.6%; in the assay on SK-OV-3 ovarian, 92.9%; in the assay with IGROV1 ovarian, 48.7%; in the assay on OVCAR-3 ovarian, 57.3%; in the assay on HS 578T breast it was 75.4%. Further, the growth in the assay with NCI/ADR-RES ovarian is 59.1%.

For the compound `Cc1nn(-c2ccccc2)c2nc3nc4c(c(N)c3c(-c3ccc(Cl)cc3)c12)CCCC4`, the growth in the assay on SK-MEL-2 melanoma was 98.3%; with SN12C renal, 96.3%; in the assay on UO-31 renal, 84.4%; in the assay on TK-10 renal it was 112%; in the assay with ACHN renal, 81.8%; in the assay with CAKI-1 renal, 90.5%. In addition, the growth in the assay with A498 renal is 97.2%; in the assay with CCRF-CEM leukemia, 92.5%; with MOLT-4 leukemia, 97%; in the assay on SR leukemia, -15.3% (active); in the assay with RPMI-8226 leukemia, 93%; in the assay with OVCAR-8 ovarian, 92.6%. In addition, the growth with OVCAR-5 ovarian is 96.3%; with OVCAR-4 ovarian it was 109%; in the assay on SK-OV-3 ovarian, 101%; with IGROV1 ovarian, 104%; in the assay on OVCAR-3 ovarian, 114%; in the assay on HS 578T breast, 105%. In addition, the growth in the assay on NCI/ADR-RES ovarian was 106%.

Take `CC1(C)N=C(N)N=C(N)N1c1cccc(/C=C/C=C/c2cccc([N+](=O)[O-])c2)c1`: the growth is 67.2% in the assay with SK-MEL-2 melanoma; 83.6% with SN12C renal; 81.5% in the assay on UO-31 renal; 50.9% in the assay with TK-10 renal; 95.6% with ACHN renal; 96.9% with CAKI-1 renal. Also, the growth in the assay with A498 renal was 65.2%; in the assay with CCRF-CEM leukemia, 35%; with MOLT-4 leukemia, 45.5%; in the assay with SR leukemia, 37%; with RPMI-8226 leukemia it was 8.42% (active); with OVCAR-8 ovarian, 84.1%. Also, the growth in the assay on OVCAR-5 ovarian is 44.7%; in the assay on OVCAR-4 ovarian, 65.3%; in the assay with SK-OV-3 ovarian, 83.3%; in the assay with IGROV1 ovarian it was 35.3%; with OVCAR-3 ovarian, 30.1%; in the assay with HS 578T breast, 95%. Moreover, the growth in the assay with NCI/ADR-RES ovarian is 108%.

Regarding `CCCCC(=O)N/N=C/c1cc(I)cc(I)c1O`, the growth in the assay on SK-MEL-2 melanoma was 64.3%; in the assay with SN12C renal, 56.3%; in the assay with UO-31 renal, 34.9%; with TK-10 renal it was 49.3%; in the assay on ACHN renal, 23.6%; with CAKI-1 renal, 21.6%. The growth in the assay with A498 renal is 70.4%; in the assay with CCRF-CEM leukemia it was 14.9%; in the assay with MOLT-4 leukemia, 28.2%; in the assay with SR leukemia, 16.8%; in the assay with RPMI-8226 leukemia, 53%; with OVCAR-8 ovarian, 36.6%. Besides, the growth with OVCAR-5 ovarian is 59.6%; in the assay on OVCAR-4 ovarian, 34.1%; in the assay with SK-OV-3 ovarian it was 58.6%; with IGROV1 ovarian, 35.8%; in the assay with OVCAR-3 ovarian, 18.7%; with HS 578T breast, 76.6%. Also, in the assay with NCI/ADR-RES ovarian, the growth is 23.9%.

Take `COc1ccc(C(=O)C2=CC(=O)C(=O)C2)cc1OC`: the growth in the assay on SK-MEL-2 melanoma was 101%; in the assay on SN12C renal it was 109%; in the assay on UO-31 renal, 91.5%; in the assay on TK-10 renal, 98.7%; with ACHN renal it was 103%; in the assay with CAKI-1 renal, 97.4%. Moreover, the growth in the assay on A498 renal is 94.3%; with CCRF-CEM leukemia, 95.3%; in the assay with MOLT-4 leukemia, 101%; in the assay with SR leukemia, 94.3%; with RPMI-8226 leukemia, 98.7%; in the assay on OVCAR-8 ovarian it was 113%. Also, the growth in the assay with OVCAR-5 ovarian is 98.2%; with OVCAR-4 ovarian, 109%; with SK-OV-3 ovarian it was 104%; with IGROV1 ovarian, 99.3%; in the assay with OVCAR-3 ovarian, 108%; with HS 578T breast, 110%. For the same compound, in the assay on NCI/ADR-RES ovarian, the growth was 99.5%.

For the compound `Cn1c(=O)c(S(=O)(=O)c2ccccc2)cc2ccc3c(cnn3-c3ccc(Cl)cc3)c21`, the growth was 87.2% with SK-MEL-2 melanoma; 86.6% in the assay on SN12C renal; 52.2% in the assay on UO-31 renal; 81.5% in the assay with TK-10 renal; 58.2% in the assay on ACHN renal; 82.8% in the assay on CAKI-1 renal. The growth was 53.5% in the assay on A498 renal; 95.8% in the assay with CCRF-CEM leukemia; 94.8% in the assay with MOLT-4 leukemia; 79% in the assay with SR leukemia; 75.9% with RPMI-8226 leukemia; 60.9% in the assay with OVCAR-8 ovarian. Further, the growth in the assay on OVCAR-5 ovarian is 94.3%; in the assay on OVCAR-4 ovarian, 39.1%; in the assay with SK-OV-3 ovarian, 69.7%; in the assay on IGROV1 ovarian it was 96%; in the assay with OVCAR-3 ovarian it was 94.5%; in the assay with HS 578T breast, 69.3%. In addition, the growth in the assay with NCI/ADR-RES ovarian was 81.5%.

For the compound `COc1nc2c(cc1S(=O)(=O)c1ccccc1)CCc1c-2cnn1-c1cccc(Cl)c1`, the growth was 88.9% in the assay with SK-MEL-2 melanoma; 77.4% in the assay with SN12C renal; -15.6% (active) in the assay on UO-31 renal; 94.2% in the assay on TK-10 renal; 68.3% in the assay with ACHN renal; 63.5% in the assay with CAKI-1 renal. Also, the growth in the assay on A498 renal was 54.6%; in the assay with CCRF-CEM leukemia it was 70.4%; in the assay on MOLT-4 leukemia it was 66.1%; in the assay on SR leukemia, 47.4%; in the assay on RPMI-8226 leukemia it was 56.6%; in the assay with OVCAR-8 ovarian, 81.8%. For the same compound, the growth in the assay with OVCAR-5 ovarian was 80.1%; in the assay with OVCAR-4 ovarian, 87%; in the assay with SK-OV-3 ovarian, 83.2%; with IGROV1 ovarian, 94.9%; with OVCAR-3 ovarian, 93.7%; in the assay with HS 578T breast, 102%. For the same compound, in the assay on NCI/ADR-RES ovarian, the growth was 89.7%.

For `O=[N+]([O-])c1cc2c(cc1Br)-c1ccccc1C2`, the growth in the assay on SK-MEL-2 melanoma is 101%; with SN12C renal, 85.1%; in the assay with UO-31 renal, 70.5%; in the assay with TK-10 renal it was 126%; in the assay on ACHN renal, 94.2%; with CAKI-1 renal it was 76.4%. The growth with A498 renal is 95.1%; with CCRF-CEM leukemia, 70.9%; in the assay with MOLT-4 leukemia, 88.8%; with SR leukemia it was 82.7%; in the assay with RPMI-8226 leukemia, 80.7%; with OVCAR-8 ovarian it was 97.3%. Moreover, the growth in the assay on OVCAR-5 ovarian is 124%; in the assay with OVCAR-4 ovarian, 48.5%; with SK-OV-3 ovarian, 90%; in the assay with IGROV1 ovarian, 87.1%; in the assay on OVCAR-3 ovarian, 102%; with HS 578T breast it was 94%. Also, the growth in the assay on NCI/ADR-RES ovarian was 81.6%.
